Shown are actives, neighbours in structure and some others; about 4.1% of the full set was active somewhere.
UHRF1 MBD2 ctr – UHRF1 methyl-DNA binding inhibition; AID 687016; actives 0.75% (n = 370,000); inhibition, % at 4.4 µM; Q96T88; UHRF1 binding to methylated oligo, TR-FRET; in the data active = inhibition above about 21%;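 also: UHRF1 SRA domain binding a hemimethylated CpG hairpin DNA probe; 0% = median of test compound wells and 100% = reference inhibitor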
MBD2 DNA inh – MBD2-methylated oligo binding inhibition; actives 0.31% (n = 370,000); Q9UBB5; TR-FRET, MBD2 binding to methylated oligonucleotide; inhibition, % at 4.4 µM; in the data active = inhibition above about 13%
LEDGF integ inh – blocks HIV-1 LEDGF/p75-dependent DNA integration | inhibition, % at 3.7 µM | actives 0.64% (n = 370,000) | AID 743269 | TR-FRET IN-LEDGF/p75 DNA integration, Eu/Cy5;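 active = inhibition above the screen-wide mean plus 3 SD, cut at about 13% in these data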;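 also: signal is the Cy5 over europium emission ratio at 671 and 618 nm; 0% = plate median of compound wells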
ABHD5 PLIN5 PPI – blocks binding of human ABHD5 to perilipin-5 | Q00G26+Q8WTS1 | inhibition, % at 4 µM | AID 602281 | Split G. princeps luciferase complementation, luminescence, 4 h | actives 0.78% (n = 360,000);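 active = inhibition above the mean inhibition across every tested compound plus 3 SD, cut at about 22% in these data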;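 also: 0% = DMSO only wells and the 100% control is not disclosed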
rCAG RNA binder – binds r(CAG) RNA repeats. r(CAG) RNA repeat, TO-PRO-1 dye displacement fluorescence. inhibition, % at 3 µM. actives 1.3% (n = 370,000);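 active = inhibition above the plate cutoff, the mean of all test compounds on that plate plus 3 SD, cut at about 35% in these data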;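 also: 0% = DMSO alone and 100% = 100 µM mitoxantrone as full dye displacement; higher means more dye released from RNA so lower well fluorescence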
PRMT1 inh – blocks human protein arginine methyltransferase 1 | Q99873 | recombinant PRMT1, activity-based probe fluorescence polarization | inhibition, % at 2.79 µM | actives 1.3% (n = 370,000) | AID 652257;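 active = inhibition above about 21% made by adding two undisclosed values, limit read from the data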
Target sequence (Q99873 whole entry, looked up): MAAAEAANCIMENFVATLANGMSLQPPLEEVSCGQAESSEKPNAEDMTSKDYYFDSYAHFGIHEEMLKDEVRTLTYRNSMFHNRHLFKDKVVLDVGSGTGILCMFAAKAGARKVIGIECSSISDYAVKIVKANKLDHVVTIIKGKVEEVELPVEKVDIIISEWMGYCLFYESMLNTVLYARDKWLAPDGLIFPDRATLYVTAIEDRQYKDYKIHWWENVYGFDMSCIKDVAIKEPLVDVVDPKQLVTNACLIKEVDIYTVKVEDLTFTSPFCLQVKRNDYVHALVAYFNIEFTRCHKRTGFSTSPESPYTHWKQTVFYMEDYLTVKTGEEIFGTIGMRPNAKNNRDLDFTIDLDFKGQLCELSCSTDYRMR
An asterisk follows results filed as active; x = not tested or not shown.

SMILES	UHRF1 MBD2 ctr	MBD2 DNA inh	LEDGF integ inh	ABHD5 PLIN5 PPI	rCAG RNA binder	PRMT1 inh
CN(C)c1nc(=NCc2ccco2)ss1	x	x	x	90*	x	x
CCCCn1c(N)c(N(CC(C)C)C(=O)c2cc3c(s2)CCCCC3)c(=O)[nH]c1=O	57*	-3	1	-6	1	2
Cc1ccc(S(=O)(=O)NC(=O)Nc2ccc(N(C)C)cc2)cc1	4	-2	26*	-2	8	26*
Nc1cc2c3c(cccc3c1)C(=O)N(CCN1CCCC1)C2=O	-13	6	2	5	-10	11
N#Cc1ccsc1NC(=O)COC(=O)CCCSc1nc2ccccc2s1	75*	8	1	0	14	5
Cc1cccn2c(=O)c3cc(C#N)c(=NC(=O)c4cccs4)n(CC(C)C)c3nc12	-3	-5	-2	-5	2	2
CCOc1ccccc1CNC(=O)c1nn(C)c2c1CS(=O)(=O)c1ccccc1-2	26*	4	3	4	0	0
O=S1(=O)c2c(NCc3ccco3)cccc2Oc2ccccc2CN1Cc1cn(Cc2ccccc2C(F)(F)F)nn1	-1	4	2	x	14	1
C/C(=N\Nc1cc(-c2ccccc2)nc(-c2ccc(Br)cc2)n1)c1cccc(N)c1	3	2	1	5	43*	1
C=CCN1CC(COCCCC)Oc2ccc(Cl)cc2S1(=O)=O (configuration not stated)	-1	-4	0	x	-1	1
COc1ccccc1C(CNC(=O)c1cccc(S(=O)(=O)N2c3ccccc3CC2C)c1)N(C)C (configuration not stated)	-4	6	-1	23*	-1	2
CCCC[C@H]1C2CC(OC(=O)Nc3ccccc3C(F)(F)F)C(C2)[C@H]2CCCCN21 (some centres not stated)	0	2	-6	x	2	5
O=C(CCCCl)Nc1c2c(nn1-c1ccccc1)CSC2	-6	2	1	0	4	23*
Cc1ccc(N(C)S(=O)(=O)c2ccc(-c3cnc(C4CC4)o3)cc2)cc1	23*	5	1	4	-1	2
COc1ccc(OC)c(CN(CC(F)(F)F)S(=O)(=O)c2ccccc2Br)c1	-1	-3	3	x	1	-1
CCCCc1c(-c2ccccc2OC)ncn1Cc1cccc(F)c1F	-1	-3	-2	x	-1	-1
CCOC(=O)CC[C@H]1CC[C@]2(CCCN(C(=O)c3ccc4ccccc4n3)C2)O1	-2	10	1	x	0	3
Oc1ccc(Nc2nc(-c3ccccc3O)nc3ccccc23)cc1	-2	-1	-2	-1	43*	1
CC(CCc1ccco1)NC(=O)CCc1nnc2ccc(NCc3ccc(Cl)cc3)nn12 (configuration not stated)	1	2	1	18	-4	1
COC(=O)C1=C(C)N(Cc2cccc(C(F)(F)F)c2)C(=NCc2ccc(OC)cc2)NC1c1ccccc1 (configuration not stated)	0	-2	4	x	10	-5
COc1ccc(CCNC(=O)c2cc(-c3ccc(Cl)c(Cl)c3)oc2C)cc1	22*	9	5	-2	5	4
CC1CCC2(CC1)CCN(CCCOC(=O)Nc1cccc(C(F)(F)F)c1)C2=O (configuration not stated)	1	4	0	x	-2	3
CCOC(=O)c1cc(-c2ccccc2)nn1CCC#N	44*	1	-1	2	0	3
Cc1ccc(-c2nc(C(Cl)Cl)c3ccccc3n2)cc1	47*	4	-1	1	-2	2
O=C(CCCN1C(=O)/C(=C\c2ccccc2)SC1=S)Nc1cccc(C(=O)O)c1	1	-4	2	4	66*	2
O=C(Nc1ccccc1C(=O)O)c1cccc(NC(=O)c2ccccc2Cl)c1	-1	1	1	3	34	1
COc1ccc(C(=O)/C=C/c2ccccc2F)c(OC(=O)c2ccc([N+](=O)[O-])cc2)c1	3	-1	-3	28*	0	-1
C[C@@H]1CN([C@@H](C)CO)C(=O)c2cc(C#CC3CCCCC3)cnc2O[C@@H]1CN(C)S(=O)(=O)c1ccc(F)cc1	21*	11	3	5	7	-2
CC(C)C[C@@H]1COc2cc(N3CCOCC3)ccc2S(=O)(=O)N1	16	1	-3	x	-1	3

Source: PubChem
